Results on 40 compounds are retold here after PubChem BioAssay (NCI).

This is part of a sample that, as a whole, favours compounds with a hit. Of some 83,000 tested, about 20% had one in any assay.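 How to read the values: 0–100, growth inhibition (40 = 60% inhibited); 0, no net growth; -100 to 0, cell death (-40 = 40% of starting cells died; -100 = all dead).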 Active and inactive are the calls of the source.

The subject of this assay is SK-MEL-28 melanoma. In words: NCI-60 one-dose screen, 48 h (100 = growth as untreated, 0 = no growth, -100 = all killed). The conditions noted are these: 10 µM unless noted. As to the method:
Growth inhibition of the SK-MEL-28 human tumor cell line is measured as a screen for anti-cancer activity. Cells are grown in 96 well plates and exposed to the test compound for 48 hours. Compounds are tested at a single concentration, which is 10^-5 M for most compounds. The reported endpoint is percent growth (GI% or GIPRCNT), where numbers from 0 - 100% represent growth inhibition, and numbers from -100% - 0 represent cell death. For example, a value of 40 represents 60% growth inhibition. A value of 0 means no net growth occurred over the course of the experiment. A value of -40 indicates 40% of cells at the beginning of the experiment died by the end of the experiment. A value of -100 means all cells are dead at the end of the experiment.
NCI-60 Human Tumor Cell Lines Screen was performed using the standard one-dose NCI protocol, which is described in more detail at https://dtp.cancer.gov/discovery_development/nci-60/default.htm.
Compounds with GIPRCNT values below 10 were considered active. Activity score was based on GIPRCNT using the following formula: […]
Score is 0 for GIPRCNT values of 100 or above, 50 for GIPRCNT values of 0, and 100 for GIPRCNT values of -100.
As to `CC(C)[C@@]12C[C@@H](OC(=O)C3CO3)[C@@](C)(O1)[C@@H]1CC[C@@H](C)[C@H]1[C@@H]2OC(=O)/C=C/c1ccccc1` (stereo not given in full), the growth is 110% (inactive). For the compound `O=C(N/N=C/c1ccccc1O)c1ccncc1`, the growth was 61.1% (inactive).

As for `O=C(C(=O)N1CCCC1)c1cn(CCCn2cc(C(=O)C(=O)N3CCCC3)c3cc(Br)ccc32)c2ccc(Br)cc12`, the growth is 79.8% (inactive). Take `CCc1onc(-c2ccc(OC)cc2)c1-c1ccccc1OCCN(CC)CC`: the growth was 100% (inactive). Regarding `CCN(CC)CCCC(C)Nc1ccnc2ccc(Oc3ccccc3)cc12` (stereo not given), the growth is -6.8% (active). Regarding `CN1CCC2(CC1)N=C(SCC(=O)Nc1cnc3ccccc3c1)C(c1ccc(Br)cc1)=N2`, the growth is -70.1% (active). As to `Nc1c(C(=O)Nc2ccccc2)sc2nc3c(cc12)C(=O)CCC3`, the growth is 58.7% (inactive). For `CCCCCCCCCCCCCCCCCC(=O)[O][Sn]([CH2]CCC)([CH2]CCC)[CH2]CCC` the value was -94.8% (active). Take `C=CCN1C(=O)/C(=c2\sc3n(c2=O)C2C(NN=3)N(CC)C(=O)N2CC)c2ccccc21` (stereo not given): the growth is 62.4% (inactive). In the case of `C=C1C[C@@]2(C)C(CC[C@]3(C)C2CC=C2C4CC(C)(C)C[C@@H](OC(=O)/C(C)=C\C)[C@]4(C(=O)O)CC[C@]23C)C(C)(C)C1=O` (stereo not given in full), the growth was 2.5% (active). Regarding `COc1cc(C2CC(c3ccc(C)cc3)=NN2C=O)ccc1Oc1ccnc2cc(Cl)ccc12` (stereo not given), the growth is 101% (inactive). With `NNc1ccc(S(N)(=O)=O)cc1`, the growth was 108% (inactive). Take `COc1cccc(NC(=O)OC(C)C)c1`: the growth was 108% (inactive). Take `CC(C)=CC[C@@H]1CC2(CC=C(C)C)C(=O)C(OC3(C(=O)c4ccccc4)C(=O)C4(CC=C(C)C)C[C@@H](CC=C(C)C)C(C)(C)C(CC=C(C)C)(C4=O)C3=O)(C(=O)c3ccccc3)C(=O)C(CC=C(C)C)(C2=O)C1(C)C` (stereo not given in full): the growth is 14.9% (inactive). For `CCn1c(=O)c(C(=O)NCCCO)c(O)c2ccccc21`, the growth is 118% (inactive). Next, `Nc1c(Br)cc2c(c1Br)Cc1cc(Cl)ccc1-2`: 98.6% (inactive). `CCCCCCCC/C=C\CCCCCCCC(=O)OCCCCCC`: the growth was 122% (inactive). With `O=C(NNC(=O)c1cccc(Cl)c1)c1ccccc1`, the growth was 119% (inactive).

For `COc1ccc(C(=O)O)cc1.[Ag]`, the growth is 110% (inactive).

With `COc1cc2ncnc(Nc3ccc(S(=O)(=O)Nc4nccs4)cc3)c2cc1OCCCN1CCOCC1`, the growth is 109% (inactive).

Consider `Fc1ccc(-c2nc(-c3ccc(-c4nc5ccc(F)cc5[nH]4)cc3)no2)cc1`, for which the growth is 80.5% (inactive). With `CC(=O)OC[C@H]1O[C@@H](n2c(=O)cc(N)[nH]c2=O)C(OC(C)=O)[C@@H]1OC(C)=O` (stereo not given in full), the growth was 110% (inactive). With `C=CCOc1ccc2c(C)cc(=O)oc2c1`, the growth is 113% (inactive). Regarding `O=C1/C(=C/N2N=C(c3ccc(Cl)cc3)CC2c2ccccc2O)SC(=S)N1c1cccc(C(F)(F)F)c1` (stereo not given), the growth was 73.9% (inactive). With `CCOc1cc(/C=N\NC(=O)C[N+](C)(C)C)ccc1O`, the growth is 117% (inactive). For `CC(=O)N1N=C(C2C(=O)N(C)C(=O)N(C)C2=O)CC1c1ccccc1C(=O)O` (stereo not given) the value was 112% (inactive); for `NC(=O)N/N=C\c1ccc([N+](=O)[O-])o1`, 106% (inactive); for `CC1=C(/C=C/C(C)=C/C=C(C(=O)O)\C(C)=C\C(=O)O)C(C)(C)CCC1`, 114% (inactive).

As to `COc1ccc2c(c1)sc1nc(-c3ccccc3)c(-c3cccc4ccccc34)n12`, the growth is 52.1% (inactive).

Consider `CCCCCCCC/C=C/CCCCCCCC1=NC(C)(C)CN1C(C)C`, for which the growth is -82.8% (active). For `Cn1cnc([N+](=O)[O-])c1S(=O)(=O)Oc1cccc2ccccc12`, the growth was 85.1% (inactive).

In the case of `CCCCCCCCCCCCCC`, the growth is 106% (inactive). Take `c1ccc(CCn2cccc2)nc1`: the growth is 118% (inactive). For the compound `Nc1nc(NC2CC2)cc(-c2cccc(Cl)c2Cl)n1`, the growth was 68.7% (inactive). For `Clc1cc2nc(-c3ccccc3)c(-c3ccccc3)nc2cc1Cl`, the growth is 101% (inactive). In the case of `CCN(CC)c1ccc(/C=C2/NC(=O)NC2=O)cc1`, the growth is 66.6% (inactive).

On to `Cc1ccc(C(CN(C)C)C(=O)c2ccccc2)cc1` (stereo not given), for which the growth was 50.7% (inactive). For `CCCCCCCCCCCCCCCCCC1=NCCN1CCO` the value was 89.4% (inactive); for `CCC(=O)OCc1ccc(OC)cc1`, 111% (inactive); for `Nc1c(N)c2ccccc2c2ccccc12`, 110% (inactive).
